Compound activity (PubChem BioAssay)
ADAM17 inh: ADAM17 inhibitors, primary screen, biochemical, QFRET; actives 0.83% (n = 370,000); Disintegrin and metalloproteinase domain-containing protein 17 (Homo sapiens), P78536; inhibition, % at 6.95 µM; recombinant ADAM17, EDANS/DABCYL FRET peptide cleavage;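 active = inhibition above the mean of compounds lying between control limits plus 3 SD, set per campaign, cut at about 8.5% in these data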;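 note: 0% = DMSO-only wells as the low control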
Target sequence (P78536 215-824 limits assumed): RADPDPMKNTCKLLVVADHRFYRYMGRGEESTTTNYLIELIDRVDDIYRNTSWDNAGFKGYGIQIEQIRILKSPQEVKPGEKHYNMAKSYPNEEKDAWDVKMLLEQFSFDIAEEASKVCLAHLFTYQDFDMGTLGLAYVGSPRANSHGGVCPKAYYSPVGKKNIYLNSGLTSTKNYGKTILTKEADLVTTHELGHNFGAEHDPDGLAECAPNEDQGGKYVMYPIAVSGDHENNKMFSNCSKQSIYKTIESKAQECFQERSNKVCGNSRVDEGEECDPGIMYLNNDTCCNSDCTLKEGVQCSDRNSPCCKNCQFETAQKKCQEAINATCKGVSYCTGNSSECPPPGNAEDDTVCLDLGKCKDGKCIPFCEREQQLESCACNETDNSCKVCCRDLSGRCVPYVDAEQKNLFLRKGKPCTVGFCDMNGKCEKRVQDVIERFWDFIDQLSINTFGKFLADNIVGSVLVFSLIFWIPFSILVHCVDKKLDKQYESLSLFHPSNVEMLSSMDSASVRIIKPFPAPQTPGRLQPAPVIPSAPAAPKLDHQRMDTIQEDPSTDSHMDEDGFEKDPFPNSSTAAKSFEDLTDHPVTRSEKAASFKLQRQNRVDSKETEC
NR3A LBD binder: binders of NR3A ligand-binding domain, primary screen, biophysical, differential scanning fluorimetry, uHTS; Tm shift relative to glycine control, % at 25 µM; actives 2.5% (n = 340,000); Glutamate receptor ionotropic, NMDA 3A (GRIN3A) ligand-binding domain; NR3A LBD differential scanning fluorimetry, Tm shift; 0% = protein alone, 100% = glycine-bound protein;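 active = melting temperature shift of at least 10% of the positive control shift, at one fixed dose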
FAS TE block: FAS thioesterase domain inhibitors, primary screen, biochemical, fluorescence intensity, uHTS; inhibition, % at 15 µM; recombinant FAS-TE, OMFH fluorogenic substrate, fluorescence endpoint; AID 602261, 2012; Fatty acid synthase (Homo sapiens), P49327; actives 0.67% (n = 360,000);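 active = compounds whose normalised, plate-corrected inhibition of enzyme fluorescence in the single-dose primary screen is 50% or more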;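 note: 0% = DMSO with enzyme and 100% = substrate without enzyme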
HGIII-sPLA2 inh: human group III sPLA2 inhibitors, primary screen, biochemical, QFRET, BODIPY PC-A2 liposome substrate; inhibition, % at 12.2 µM; Group 3 secretory phospholipase A2 (Homo sapiens), Q9NZ20; QFRET BODIPY PC-A2 liposome hydrolysis, fluorescence; actives 0.56% (n = 370,000);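 active = inhibition above mean plus 3 SD of compounds lying within the high and low control bounds, cut at about 19% in these data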;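 note: 0% = median of test compound wells and 100% = no enzyme DMSO wells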
ADAM10 inh: human ADAM10 inhibitors, primary screen, biochemical, QFRET, HTS; Disintegrin and metalloproteinase domain-containing protein 10 (Homo sapiens), O14672; recombinant ADAM10, EDANS/DABCYL FRET peptide cleavage, 3 h; inhibition, % at 7 µM; actives 0.62% (n = 370,000); AID 720582, 2013;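 active = inhibition above a per-campaign cutoff equal to the mean of compounds falling between control-based bounds plus 3 SD, cut at about 20% in these data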;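 note: 0% = DMSO wells while the 100% control is not disclosed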
sPLA2 confirm: human group III sPLA2 inhibitors, confirmation, biochemical, QFRET, triplicate; shares compounds with HGIII-sPLA2 inh; recombinant hGIII-sPLA2, BODIPY PC-A2 QFRET fluorescence; inhibition, % at 12.2 µM; actives 34% (n = 2,000); AID 743280, 2014;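 active = mean inhibition across triplicates above the hit cutoff set in the earlier primary screen, cut at about 19% in these data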;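 note: 0% = enzyme with DMSO and 100% = DMSO wells lacking enzyme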
535nm interf: 535nm fluorescence optical interference, confirmation, artefact control for HGIII-sPLA2 inhibitor project, biochemical, QFRET; shares compounds with HGIII-sPLA2 inh; BODIPY FL product fluorescence interference; inhibition, % at 12.2 µM; actives 8.5% (n = 2,000);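 active = average inhibition above the solvent-only control mean plus 3 SD, cut at about 6% in these data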;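 note: 0% = DMSO with substrate plus product and 100% = DMSO with substrate alone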
535nm interf DR: 535nm fluorescence optical interference, dose response, artefact control for HGIII-sPLA2 inhibitor project, biochemical, QFRET; shares compounds with HGIII-sPLA2 inh; BODIPY FL product fluorescence interference, cell-free; IC50, µM; 240 tested, under 10 active; AID 743455, 2014;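 active = IC50 at or below 10 µM; inactive = IC50 above 10 µM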
Numbers without * were called inactive; i = inactive; · = no result given. Hits are enriched below; roughly 4.3% of the tested compounds scored in any of these assays.

SMILES	ADAM17 inh	NR3A LBD binder	FAS TE block	HGIII-sPLA2 inh	ADAM10 inh	sPLA2 confirm	535nm interf	others
CC1CCN(c2ccc(C(=O)O)cc2NS(=O)(=O)c2ccccc2)CC1	0	·	·	-3	-5	·	·
CC(C)(C)C(=O)Cn1c(=N)n(Cc2ccccc2)c2ccccc21	4	1	10	6	0	·	·
CCCn1c(=S)[nH]c2cc(Cl)ccc21	-6	-3	6	21*	3	9	-5
CCN1C(=O)N(C(C)=O)[C@@H]2C[C@H](C(=O)N3CCCC3)[C@H](C)[C@H](c3ccccc3)C[C@@H]21	-1	·	·	14	-14	·	·
CN=c1scc(-c2ccccc2F)n1/N=C/c1ccc[nH]1	-1	-8	-2	35*	-9	29*	3	535nm interf DR=>122
O=C(Nc1ccc2ncccc2c1)c1cc(-c2ccc(Cl)cc2)nc2ccccc12	-5	·	·	2	-2	·	·
CCCCC(=O)Oc1cc(C)[nH]c(=O)c1[N+](=O)[O-]	-1	-11	-8	21*	2	1	-5
O=C1CCC[C@H]2C[C@H](NCc3ccc(Cl)cc3)CC[C@]23CCCN13	-2	·	·	8	-13	·	·
CCCCn1c(S(=O)(=O)O)nc2ccccc21	-2	2	-5	1	3	·	·
CC(=O)Nc1ccc(/C=N/OCC(=O)Nc2ccc(C)cc2)cc1	-5	-5	-13	10	-5	·	·
Nc1c(C(=O)Nc2ccccc2F)sc2nc(-c3ccco3)ccc12	-133	3	-4	19*	-443	10	-5
O=[N+]([O-])C1=CC=C2C(=NC3(CCCCC3)N2O)C1=NC1CCCCC1	-3	-1	9	19*	-17	25*	-3
Cc1ccc(C)c(NC(=S)N/N=C/C(C)c2ccccc2)c1 (configuration not stated)	2	-3	0	22*	-7	14	0
CNC(=O)CCN(Cc1ccco1)S(=O)(=O)c1ccc(OC)c(OC)c1	-8	-2	-5	23*	-5	0	-7
Cc1cccc(OCCNc2cc(N3CCOCC3)ccc2[N+](=O)[O-])c1	1	-5	35	19*	-4	-2	-16
O=C(NNC(=O)c1ccc(Cl)cc1Cl)Nc1ccccc1	1	1	-5	-16	2	·	·
CCOc1ccc(C(=O)NC(=S)Nc2ncccc2C)cc1[N+](=O)[O-]	3	0	-1	20*	15	10	-8
C=CC[C@@H]1NN2C(=O)[C@@H](CCCC)[C@@H]3c4ccccc4C=NN3[C@@H]2c2ccccc21	1	·	·	10	-1	·	·
CN[C@H]1C[C@H]2c3[nH]c4cccc(-c5ccccc5)c4c3CCN2C[C@H]1[C@H](C)O	-19	·	·	-5	-71	·	·
O=C(O)c1cnn(-c2ccccc2)c1-n1cccc1	1	0	-6	0	-2	·	·
COc1cccc(N2CCN(CC(=O)NCc3ccc(F)cc3)CC2)c1	0	·	·	5	2	·	·
Cc1cc(C)cc(C(=O)OCCN(C)C2CN(Cc3cn(Cc4ccc([N+](=O)[O-])cc4)nn3)S(=O)(=O)C2)c1 (configuration not stated)	0	·	·	-9	-3	·	·
CCSC1=NC(=O)/C(=C2/C=Cc3ccccc3N2CC)S1	4	-9	19	21*	-1	46*	9.6*
CCCNC(=O)c1ccc2c(=O)c(O)c(-c3cccc(Br)c3)[nH]c2c1	-24	-8	-2	20*	-69	10	-3
O=C(CNS(=O)(=O)c1ccccc1)OCC(=O)c1ccc([N+](=O)[O-])cc1	-8	-8	-8	25*	-1	6	-2
SMILES	ADAM17 inh	NR3A LBD binder	FAS TE block	HGIII-sPLA2 inh	ADAM10 inh	sPLA2 confirm	535nm interf	others
CC(COc1ccc(C#N)cc1F)CN1CCC(C(O)(c2ccccc2)c2ccccc2)CC1 (configuration not stated)	-1	·	·	-21	-1	·	·
N#CC1(Nc2cccc(Br)c2)C(=O)Nc2ccccc21 (configuration not stated)	-2	-1	12	22*	1	-18	-2
O=C(Nc1ccccc1)Nc1nc(-c2ccc(Cl)cc2)cs1	-4	-8	-12	2	-9	·	·
C1=CCC(CN2CCN(C3CCCCCC3)CC2)CC1 (configuration not stated)	0	0	-2	20*	-7	0	-14
Cc1onc(-c2c(Cl)cccc2Cl)c1C(=O)N/N=C(\N)COc1ccc(Cl)cc1	4	-14	5	28*	0	31*	0	535nm interf DR=>122
O=C(NCc1ccco1)c1ccc(Cn2c(=O)c3sccc3n(Cc3cccc(F)c3)c2=O)cc1	6	-4	23	-22	10	·	·
O=C(OCc1cn(Cc2c(F)cccc2F)nn1)N1CCOCC1	-5	·	·	6	-7	·	·
CCCC(=O)NC(=S)Nc1nc(-c2ccc(OC)cc2)cs1	2	-5	-2	23*	4	24*	-1
CCCCNC(=O)C[C@H]1C[C@@]2(C(=O)OC)C(=C[C@H](C3CCCC3)O[C@@H]2C)N(Cc2ccco2)C1=O	3	·	·	-6	4	·	·
O=C1OCCN1C(=O)[C@H]1[C@H](c2ccccc2)C(c2cccc(Cl)c2)=NN1c1ccc(Br)cc1	-131	7	49	-11	i	·	·
Cc1ccc(N2CN(Cc3ccco3)CNC2=S)c(C)c1	-4	0	-9	25*	-7	11	-9
Cc1cccc2sc(NNC(=O)c3ccc(S(=O)(=O)N4CCCC(C)C4)cc3)nc12 (configuration not stated)	6	8	12	34*	-8	38*	1	535nm interf DR=>122
CC(C)C[C@@H]1COc2cc(Br)ccc2S(=O)(=O)N1Cc1cn(CCC2OCCO2)nn1	-1	·	·	3	3	·	·
Cc1ccc(NC(=O)C2CCCO2)cc1[N+](=O)[O-] (configuration not stated)	-3	-2	-12	20*	-7	1	-2
